Assays:
Test in all cases: log2 ratio of Biotin-Ahx-Ub-VS probe labelling (fragment/DMSO); higher = less target engagement (more negative = stronger competition), active = hit call of the paper (q ≤ 0.05, log2 ratio ≤ -1)
Settings in all cases: compound concentration: 200 uM; treatment time: 3 h
USP34 = USP34 (UniProt Q70CQ2)
Summary of the method: (§1)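 HEK293T lysate (495 µg per sample, in Tris/CHAPS/IGEPAL buffer with protease inhibitors) was treated in triplicate with fragment at 200 µM or with DMSO for 3 h. It was then treated with Biotin-Ahx-Ub-VS (0.5 µM final) for 1 h. Labelled DUBs were NeutrAvidin-enriched, digested with LysC and trypsin, and run by diaPASEF LC-MS/MS. Spectronaut label-free quantities were global-median-normalised. Values are average log2 ratios fragment/DMSO by unpaired t-test, using proteins with ≥2 unique peptides.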

USP36 = target: T1, USP36 (UniProt Q9P275)
T1 sequence (whole entry): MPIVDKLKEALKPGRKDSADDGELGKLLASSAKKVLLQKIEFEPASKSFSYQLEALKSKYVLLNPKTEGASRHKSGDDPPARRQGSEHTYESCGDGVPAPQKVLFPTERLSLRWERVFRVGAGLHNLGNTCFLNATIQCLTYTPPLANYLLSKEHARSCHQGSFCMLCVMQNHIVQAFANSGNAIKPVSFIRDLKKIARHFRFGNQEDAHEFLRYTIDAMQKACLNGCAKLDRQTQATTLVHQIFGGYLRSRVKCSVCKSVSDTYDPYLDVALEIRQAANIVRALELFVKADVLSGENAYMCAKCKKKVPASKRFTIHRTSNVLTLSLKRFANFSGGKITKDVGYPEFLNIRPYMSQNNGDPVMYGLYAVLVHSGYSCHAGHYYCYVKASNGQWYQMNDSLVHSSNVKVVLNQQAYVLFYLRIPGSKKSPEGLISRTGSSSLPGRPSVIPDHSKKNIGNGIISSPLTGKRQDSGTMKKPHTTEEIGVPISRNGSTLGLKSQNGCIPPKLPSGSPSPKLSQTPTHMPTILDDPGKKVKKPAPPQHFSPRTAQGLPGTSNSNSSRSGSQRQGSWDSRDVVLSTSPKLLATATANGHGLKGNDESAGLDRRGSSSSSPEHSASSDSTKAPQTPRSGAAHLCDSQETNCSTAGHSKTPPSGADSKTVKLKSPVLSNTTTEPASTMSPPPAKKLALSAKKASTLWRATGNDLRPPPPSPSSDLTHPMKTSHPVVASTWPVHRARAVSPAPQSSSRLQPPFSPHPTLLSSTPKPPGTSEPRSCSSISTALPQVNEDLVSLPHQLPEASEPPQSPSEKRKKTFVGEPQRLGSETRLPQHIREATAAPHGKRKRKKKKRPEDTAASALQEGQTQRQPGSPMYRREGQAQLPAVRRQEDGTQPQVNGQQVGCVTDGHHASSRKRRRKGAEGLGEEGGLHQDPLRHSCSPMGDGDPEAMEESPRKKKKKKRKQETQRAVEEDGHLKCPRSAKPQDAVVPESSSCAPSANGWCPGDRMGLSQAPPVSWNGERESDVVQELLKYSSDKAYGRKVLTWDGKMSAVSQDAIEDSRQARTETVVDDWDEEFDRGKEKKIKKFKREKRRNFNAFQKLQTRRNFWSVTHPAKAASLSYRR
Summary of the method: as §1

USP38 = target: T2, USP38 (UniProt Q8NB14)
T2 sequence (whole entry): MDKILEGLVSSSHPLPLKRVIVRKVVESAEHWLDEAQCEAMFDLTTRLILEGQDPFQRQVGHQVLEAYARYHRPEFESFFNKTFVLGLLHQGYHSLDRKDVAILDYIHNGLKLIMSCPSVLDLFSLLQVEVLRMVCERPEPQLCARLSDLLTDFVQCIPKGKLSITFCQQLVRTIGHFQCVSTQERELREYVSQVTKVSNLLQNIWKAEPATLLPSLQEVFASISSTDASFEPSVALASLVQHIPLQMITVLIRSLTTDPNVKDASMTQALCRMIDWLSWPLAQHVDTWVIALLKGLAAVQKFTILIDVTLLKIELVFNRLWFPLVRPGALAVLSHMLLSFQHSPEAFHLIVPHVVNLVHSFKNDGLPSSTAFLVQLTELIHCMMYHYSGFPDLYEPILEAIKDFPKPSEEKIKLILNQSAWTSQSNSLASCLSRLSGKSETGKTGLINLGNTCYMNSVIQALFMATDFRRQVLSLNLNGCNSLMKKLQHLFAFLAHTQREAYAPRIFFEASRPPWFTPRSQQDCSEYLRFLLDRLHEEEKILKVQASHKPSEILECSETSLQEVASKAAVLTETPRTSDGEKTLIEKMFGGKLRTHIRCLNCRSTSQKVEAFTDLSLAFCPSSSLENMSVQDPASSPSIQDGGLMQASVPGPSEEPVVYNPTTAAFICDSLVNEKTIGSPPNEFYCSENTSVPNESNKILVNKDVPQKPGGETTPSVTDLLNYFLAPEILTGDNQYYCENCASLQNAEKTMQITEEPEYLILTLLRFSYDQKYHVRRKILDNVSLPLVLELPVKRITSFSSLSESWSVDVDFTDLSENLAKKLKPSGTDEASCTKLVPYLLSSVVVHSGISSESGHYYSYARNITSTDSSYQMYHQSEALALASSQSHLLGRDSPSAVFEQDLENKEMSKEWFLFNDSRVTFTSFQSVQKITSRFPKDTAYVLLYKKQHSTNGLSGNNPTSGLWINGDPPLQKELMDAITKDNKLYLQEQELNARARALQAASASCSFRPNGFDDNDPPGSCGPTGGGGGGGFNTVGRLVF
Summary of the method: as §1

USP39 = target: T3, USP39 (UniProt Q53GS9)
T3 sequence (whole entry): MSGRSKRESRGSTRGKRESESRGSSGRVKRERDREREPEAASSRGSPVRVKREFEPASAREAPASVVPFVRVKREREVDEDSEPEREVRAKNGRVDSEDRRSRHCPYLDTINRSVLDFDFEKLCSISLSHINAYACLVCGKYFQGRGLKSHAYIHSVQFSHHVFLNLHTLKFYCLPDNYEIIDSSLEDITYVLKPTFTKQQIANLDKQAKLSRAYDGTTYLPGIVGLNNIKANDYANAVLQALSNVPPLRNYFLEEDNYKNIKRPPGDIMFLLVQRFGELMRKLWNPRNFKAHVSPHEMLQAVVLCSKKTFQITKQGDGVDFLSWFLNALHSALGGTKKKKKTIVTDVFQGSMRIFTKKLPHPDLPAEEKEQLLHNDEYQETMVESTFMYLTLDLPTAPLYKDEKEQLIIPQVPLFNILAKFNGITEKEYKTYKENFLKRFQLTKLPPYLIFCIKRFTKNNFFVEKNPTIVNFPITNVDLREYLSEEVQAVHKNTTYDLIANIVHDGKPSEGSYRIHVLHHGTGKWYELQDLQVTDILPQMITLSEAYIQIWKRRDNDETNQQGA
Summary of the method: as §1

USP4 = target: T4, USP4 (UniProt Q13107)
T4 sequence (whole entry): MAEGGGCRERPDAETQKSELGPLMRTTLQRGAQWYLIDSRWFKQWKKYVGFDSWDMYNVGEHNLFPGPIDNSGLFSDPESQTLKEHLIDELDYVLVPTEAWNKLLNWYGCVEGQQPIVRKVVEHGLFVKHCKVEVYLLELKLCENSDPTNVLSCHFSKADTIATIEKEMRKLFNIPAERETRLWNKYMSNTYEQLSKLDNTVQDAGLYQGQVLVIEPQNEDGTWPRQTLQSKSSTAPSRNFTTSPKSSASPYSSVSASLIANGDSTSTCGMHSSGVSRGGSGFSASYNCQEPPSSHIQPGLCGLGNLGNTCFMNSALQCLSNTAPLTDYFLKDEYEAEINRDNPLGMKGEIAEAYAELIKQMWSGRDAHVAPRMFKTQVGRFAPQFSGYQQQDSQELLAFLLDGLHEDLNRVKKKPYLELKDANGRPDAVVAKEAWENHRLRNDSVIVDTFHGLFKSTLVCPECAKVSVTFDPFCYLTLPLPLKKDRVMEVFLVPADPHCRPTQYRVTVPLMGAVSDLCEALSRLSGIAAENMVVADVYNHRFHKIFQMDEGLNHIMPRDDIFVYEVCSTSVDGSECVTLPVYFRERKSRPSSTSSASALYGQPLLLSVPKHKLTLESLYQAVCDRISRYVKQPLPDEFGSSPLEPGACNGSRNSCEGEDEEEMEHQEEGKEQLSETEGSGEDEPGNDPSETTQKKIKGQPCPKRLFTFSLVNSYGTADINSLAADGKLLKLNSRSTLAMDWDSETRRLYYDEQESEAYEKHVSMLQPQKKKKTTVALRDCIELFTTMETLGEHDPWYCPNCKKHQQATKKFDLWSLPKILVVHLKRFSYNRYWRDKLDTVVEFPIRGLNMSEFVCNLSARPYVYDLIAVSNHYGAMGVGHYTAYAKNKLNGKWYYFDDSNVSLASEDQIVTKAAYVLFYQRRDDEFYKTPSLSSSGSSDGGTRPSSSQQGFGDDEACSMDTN
Summary of the method: as §1

Measured: log2 ratio of Biotin-Ahx-Ub-VS probe labelling

Chain of USP34 (Q70CQ2 whole entry, the tested form may be a part): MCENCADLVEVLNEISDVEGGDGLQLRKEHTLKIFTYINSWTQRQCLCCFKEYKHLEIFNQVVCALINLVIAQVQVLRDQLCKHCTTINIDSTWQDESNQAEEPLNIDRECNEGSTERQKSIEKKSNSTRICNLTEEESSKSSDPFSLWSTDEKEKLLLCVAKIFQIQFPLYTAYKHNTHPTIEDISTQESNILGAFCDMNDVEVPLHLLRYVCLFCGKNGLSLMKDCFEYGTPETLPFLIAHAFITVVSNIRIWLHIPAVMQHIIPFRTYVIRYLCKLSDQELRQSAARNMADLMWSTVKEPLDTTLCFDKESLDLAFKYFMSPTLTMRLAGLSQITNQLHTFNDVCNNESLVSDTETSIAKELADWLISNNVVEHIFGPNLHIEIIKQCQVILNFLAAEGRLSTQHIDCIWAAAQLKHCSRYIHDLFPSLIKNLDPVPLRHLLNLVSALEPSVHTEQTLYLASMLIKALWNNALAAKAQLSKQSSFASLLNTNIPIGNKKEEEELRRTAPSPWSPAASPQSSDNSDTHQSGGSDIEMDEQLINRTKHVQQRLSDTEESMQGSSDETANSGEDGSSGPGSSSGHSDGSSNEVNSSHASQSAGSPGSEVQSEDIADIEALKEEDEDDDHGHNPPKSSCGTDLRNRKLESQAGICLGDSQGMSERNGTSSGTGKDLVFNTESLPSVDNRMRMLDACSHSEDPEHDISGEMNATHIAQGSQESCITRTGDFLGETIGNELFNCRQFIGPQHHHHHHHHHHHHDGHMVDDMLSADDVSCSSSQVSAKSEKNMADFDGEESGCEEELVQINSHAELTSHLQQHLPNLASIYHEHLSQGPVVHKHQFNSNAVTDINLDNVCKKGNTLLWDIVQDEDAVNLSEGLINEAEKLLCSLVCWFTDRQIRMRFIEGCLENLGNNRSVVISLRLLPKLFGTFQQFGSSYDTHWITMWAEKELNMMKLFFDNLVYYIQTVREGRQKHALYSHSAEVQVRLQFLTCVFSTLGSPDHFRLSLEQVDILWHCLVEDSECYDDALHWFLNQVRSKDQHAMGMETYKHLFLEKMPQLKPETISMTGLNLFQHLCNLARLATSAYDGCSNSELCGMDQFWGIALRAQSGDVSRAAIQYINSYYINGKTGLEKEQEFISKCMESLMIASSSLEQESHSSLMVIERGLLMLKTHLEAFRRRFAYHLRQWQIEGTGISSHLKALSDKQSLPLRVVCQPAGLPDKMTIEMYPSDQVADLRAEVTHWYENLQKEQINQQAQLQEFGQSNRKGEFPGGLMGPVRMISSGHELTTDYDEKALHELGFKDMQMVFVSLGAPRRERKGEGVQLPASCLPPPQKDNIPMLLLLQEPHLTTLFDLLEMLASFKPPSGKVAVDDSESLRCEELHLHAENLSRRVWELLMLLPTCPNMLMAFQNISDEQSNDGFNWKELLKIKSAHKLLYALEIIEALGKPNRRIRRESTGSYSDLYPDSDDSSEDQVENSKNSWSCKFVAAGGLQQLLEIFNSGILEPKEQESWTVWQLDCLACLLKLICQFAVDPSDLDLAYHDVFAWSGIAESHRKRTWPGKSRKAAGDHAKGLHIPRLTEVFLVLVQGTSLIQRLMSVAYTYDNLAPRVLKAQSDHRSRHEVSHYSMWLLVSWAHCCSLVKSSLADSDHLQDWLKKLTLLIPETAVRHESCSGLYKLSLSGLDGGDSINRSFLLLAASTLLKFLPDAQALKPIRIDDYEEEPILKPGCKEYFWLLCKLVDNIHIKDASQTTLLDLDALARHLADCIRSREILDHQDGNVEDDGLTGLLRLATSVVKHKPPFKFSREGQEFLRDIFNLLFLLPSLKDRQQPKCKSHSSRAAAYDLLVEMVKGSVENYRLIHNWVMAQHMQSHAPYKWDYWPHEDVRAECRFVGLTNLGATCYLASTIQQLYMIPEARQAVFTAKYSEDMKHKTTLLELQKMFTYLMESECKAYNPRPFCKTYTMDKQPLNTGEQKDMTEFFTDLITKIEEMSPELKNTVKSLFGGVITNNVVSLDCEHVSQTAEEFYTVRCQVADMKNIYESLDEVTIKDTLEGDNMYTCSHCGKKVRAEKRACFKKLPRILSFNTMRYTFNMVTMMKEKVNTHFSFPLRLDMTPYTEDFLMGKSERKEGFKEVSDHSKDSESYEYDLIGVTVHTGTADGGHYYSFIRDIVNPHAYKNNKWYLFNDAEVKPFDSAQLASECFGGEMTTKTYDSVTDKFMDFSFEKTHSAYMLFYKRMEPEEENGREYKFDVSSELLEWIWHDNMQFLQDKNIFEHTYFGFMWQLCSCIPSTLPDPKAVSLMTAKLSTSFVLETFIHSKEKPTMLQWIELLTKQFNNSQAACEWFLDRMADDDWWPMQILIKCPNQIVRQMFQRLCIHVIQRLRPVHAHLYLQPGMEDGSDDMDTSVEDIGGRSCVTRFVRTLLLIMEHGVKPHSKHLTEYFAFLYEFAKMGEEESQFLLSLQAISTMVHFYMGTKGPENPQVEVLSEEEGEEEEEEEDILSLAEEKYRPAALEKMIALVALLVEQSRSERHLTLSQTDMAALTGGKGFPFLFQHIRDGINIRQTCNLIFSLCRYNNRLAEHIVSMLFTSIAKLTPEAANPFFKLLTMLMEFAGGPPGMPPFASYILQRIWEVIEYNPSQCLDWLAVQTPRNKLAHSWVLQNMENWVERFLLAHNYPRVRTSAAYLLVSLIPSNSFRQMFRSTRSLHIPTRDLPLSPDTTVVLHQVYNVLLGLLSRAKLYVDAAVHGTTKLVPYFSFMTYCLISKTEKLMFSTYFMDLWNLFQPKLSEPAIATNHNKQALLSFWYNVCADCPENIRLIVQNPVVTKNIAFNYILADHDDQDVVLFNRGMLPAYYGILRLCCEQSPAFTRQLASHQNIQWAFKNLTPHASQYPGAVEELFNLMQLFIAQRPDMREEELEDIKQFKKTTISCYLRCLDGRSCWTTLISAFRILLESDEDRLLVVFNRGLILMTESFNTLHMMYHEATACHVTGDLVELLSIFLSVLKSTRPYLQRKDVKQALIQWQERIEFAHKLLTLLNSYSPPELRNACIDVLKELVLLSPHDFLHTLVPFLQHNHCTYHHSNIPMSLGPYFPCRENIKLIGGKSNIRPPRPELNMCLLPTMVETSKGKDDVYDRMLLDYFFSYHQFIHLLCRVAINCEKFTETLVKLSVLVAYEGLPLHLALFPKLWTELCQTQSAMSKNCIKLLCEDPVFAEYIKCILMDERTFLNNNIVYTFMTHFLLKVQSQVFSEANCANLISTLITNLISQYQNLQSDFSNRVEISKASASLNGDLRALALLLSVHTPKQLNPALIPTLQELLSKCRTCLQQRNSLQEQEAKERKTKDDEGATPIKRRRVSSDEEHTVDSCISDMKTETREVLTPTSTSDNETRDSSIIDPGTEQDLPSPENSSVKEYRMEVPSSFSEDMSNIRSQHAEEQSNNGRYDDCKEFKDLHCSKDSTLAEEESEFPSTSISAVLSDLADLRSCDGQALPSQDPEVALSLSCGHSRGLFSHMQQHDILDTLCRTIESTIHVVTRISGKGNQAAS

C/C(=C\CNC(=O)CCl)c1cnn(C)c1.Cl
inactive: USP34 -0.267 | USP36 -0.266 | USP38 -0.227 | USP39 0.0033 | USP4 -0.395

Source: the supplement of paper PMC11732987, “Enantioselective OTUD7B fragment discovery through chemoproteomics screening and high-throughput optimisation” (Communications Chemistry, 2025)
